TbPYK inhibitor: blocks Trypanosoma brucei pyruvate kinase | Q57TT1 | TbPYK enzyme, Kinase-Glo Plus ATP luminescence, 45 min | Potency, µM (series often up to 76.8 µM), inactives show top-dose activity, negative = inhibition, most hits filed as inhibitors | 410,000 tested, 0.12% active | AID 624173; note: potency is the fitted concentration of half-maximal effect; % is set by controls: 0 for no effect and ±100 for the full control effect; nearly all actives have a fitted effect of over 50% in size
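Quantitative HTS: titrated library compounds versus trypanosomal pyruvate kinase in TEA buffer (pH 7.2) containing KCl, MgCl2, BSA and Tween-20. Reactions were initiated with ADP, 130 uM final. Kinase-Glo Plus luminescence was read after 45 min at RT.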
Sm TGR inh: blocks Schistosoma mansoni thioredoxin glutathione reductase; 360,000 tested, 3% active; Potency, µM (top dose mostly 114 µM), without a hit: at the top dose activity change, negative = inhibition, usual class: inhibitors; Q962Y6; purified TGR, DTNB reduction, TNB absorbance 405 nm; note: potency is the fitted concentration of half-maximal effect; % is set by controls: 0 for no effect and ±100 for the full control effect; nearly all actives have a fitted effect of over 60% in size
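First, TGR (20 nM dispensed) and NADPH were mixed with compound. Second, a 15 min room-temperature incubation followed. Third, further NADPH and then DTNB were added to start the reaction. Finally, TNB absorbance was monitored kinetically.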
LmPK inhibitor: LmPK (Leishmania mexicana) enzyme inhibition; Q27686; purified LmPK, Kinase-Glo ATP luminescence, 1 h; Potency, µM (highest dose often 57.5 µM), for the others: top-dose activity change, negative = inhibition, most hits filed as inhibitors; 290,000 tested, 0.37% active; AID 1721; note: potency is the fitted concentration of half-maximal effect; % is set by controls: 0 for no effect and ±100 for the full control effect
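0.1 nM LmPK, 0.5 mM PEP, 0.1 mM ADP; 50 mM imidazole pH 7.2, 7 mM MgCl2, 50 mM KCl; 1 h RT. Kinase-Glo luminescence readout, normalized to no-enzyme (full inhibition) and uninhibited wells.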
Shiga toxin inh: blocks Shiga toxin action in Vero cells | Vero cells, Shiga toxin protein synthesis inhibition reporter | 290,000 tested, 9.2% active | inhibition, % at 38.7 µM | AID 2315; in the data active = inhibition mostly above about 28%, no sharp cut-off; inactive = mostly below about 43%; note: 0% is about no effect
FBPA Giardia inh: Giardia lamblia aldolase inhibition; purified Giardia FBPA; Potency, µM (titrated, usually from 59.6 µM), without a hit: at the highest dose activity, negative = inhibition, actives largely listed as inhibitors; 290,000 tested, 0.71% active; note: potency is the fitted concentration of half-maximal effect; % is set by controls: 0 for no effect and ±100 for the full control effect; nearly all actives have a fitted effect of over 55% in size
Target sequence (A8B2U2 whole entry, looked up): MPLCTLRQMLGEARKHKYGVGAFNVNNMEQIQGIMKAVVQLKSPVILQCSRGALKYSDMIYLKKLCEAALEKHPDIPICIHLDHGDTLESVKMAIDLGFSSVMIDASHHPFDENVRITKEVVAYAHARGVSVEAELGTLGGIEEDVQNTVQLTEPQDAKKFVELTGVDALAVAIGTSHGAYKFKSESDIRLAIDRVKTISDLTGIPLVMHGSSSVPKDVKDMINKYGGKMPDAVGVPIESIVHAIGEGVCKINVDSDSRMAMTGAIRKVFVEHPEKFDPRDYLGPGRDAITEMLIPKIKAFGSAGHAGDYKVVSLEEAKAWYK
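40 nM FBPA preincubated 10 min at RT with compound (up to 57.5 uM final), then substrate plus GAPDH/TPI/NAD/arsenate coupling and diaphorase/resazurin added. Fluorescence read after 20 min at RT, 525/598 nm.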
CHX counter: affects cycloheximide protein synthesis inhibition readout, counter-screen. 300,000 tested, 12% active. max response, %. AID 2314. cell reporter, cycloheximide protein synthesis inhibition counterscreen; in the data active = max response mostly above about 13%, no sharp cut-off; inactive = mostly below about 14%; note: read at 38.3 µM for the half of the compounds with a filed dose; 0% is about no effect
* = called active by the depositor; ? = inconclusive; · = not tested or not shown; + = active, no number; [ ] = remark or other dose. The entries come from a sample that favours hits as a whole. Unless noted, calls come from the whole dose curve; as a rule, active = well fitted curve in the direction sought with a large enough effect; inconclusive = small, poorly fitted or top-dose-only effect, or another doubt; inactive = no such curve, though single readings can be large; an effect the other way counts as inactive or inconclusive.

SMILES	TbPYK inhibitor	Sm TGR inh	LmPK inhibitor	Shiga toxin inh	FBPA Giardia inh	CHX counter
COc1ccc(OCC(=O)NC(=S)N2CCCc3ccccc32)cc1	-25%	-10%	3%	152*	?	35*
Cc1cccc(NC(=O)Nc2ccccc2[N+](=O)[O-])n1	0%	2%	0%	14	1%	24*
CCOc1ccc(-c2nc3ccccc3c(=O)o2)cc1	-9%	-4%	?	21	-2%	15*
Cc1cc(=O)oc2cc(OCC(=O)NC3CC(C)(C)NC(C)(C)C3)ccc12	0%	1%	-1%	-3	-8%	-4
O=C(O)/C=C\C(=O)Nc1ccccc1C(=O)N1CCN(c2ccc(Cl)cc2)CC1	-22%	50µM*	-2%	10	8%	-1
CN(C)c1ccc(/C=N/NC(=O)c2ccccc2O)o1	?	22µM*	0%	131*	-22%	20*
O=C(Nc1ccccn1)c1ccc2ccccc2n1	-14%	0%	?	81*	1%[12.9 µM]	66*
CCOc1cc(NC(=O)C2CC2)c(OCC)cc1NC(=O)c1cccnc1	·	-10%	-2%	-6	-24%	4
NS(=O)(=O)c1cccc(NC(=O)Nc2ccc(Cl)cc2)c1	-1%	-20%	-1%	87*	-6%	36*
CCCC(=O)c1ccc2c(c1)OCCO2	0%	-3%	2%	28	7%	10
O=C(CS(=O)(=O)c1ccccc1)c1cc2ccccc2oc1=O	-4%	-24%	-7%	63*	9%	32*
O=C1OCC/C1=C\OCCCO/C=C1\CCOC1=O	3%	4%	1%	-4	0%	-2
Cc1cc(Cl)c2oc(C(=O)N3CCN(c4cccc(C)n4)CC3)c(C)c2c1	5%	-24%	5%	·	-10%	47*
COc1ccc2oc(=O)c(C(=O)NCC3CCCO3)cc2c1 (centres undefined)	0%	0%[11.4 µM]	2%	45	-6%	29*
COc1ccccc1C(=O)Nc1nc2ccccc2s1	?	-12%	1%	·	7%	-13
Cc1ccc(/C=N/Nc2ccc(C(=O)O)cc2)s1	-22%	1%	-23%	50	0%	8
CC(NC(=O)c1ccc(F)cc1Cl)C1CC2CCC1C2 (centres undefined)	0%	-4%	-2%	36	16%	6
Cc1ccc(C2=Nc3ccccc3N=C(c3ccc(F)cc3)C2)c(O)c1	2%	-2%	·	·	·	·
CCOc1ccc(C(=O)NCCn2cc(SCC(=O)NCCc3ccc(OC)c(OC)c3)c3ccccc32)cc1	-4%	-9%	·	·	·	·
O=c1c(CCc2ccccc2)nc2cnc(N3CCNCC3)nc2n1-c1ccccc1	·	·	·	·	1%	·
CCCCOc1ccc(/C(N)=N/O)cc1	5%	0%	-2%	82*	4%	43*
Cc1cccc(C(=O)N2CCc3cc(CNC(=O)c4cc5ccccc5[nH]4)ccc32)c1	-1%	4%	·	·	·	·
CC(C)c1ccc(NC(=S)NN2CCN(C)CC2)cc1	-2%	?	-2%	18	0%	1
Cc1ccc(OCCCC(=O)Nc2sc3c(c2C(N)=O)CCCC3)cc1	-3%	-12%	·	·	·	·
O=C1CN(c2ccccc2)C(=S)N1C(=O)c1ccccc1	0%	?	-4%	47*	-9%	46*
SMILES	TbPYK inhibitor	Sm TGR inh	LmPK inhibitor	Shiga toxin inh	FBPA Giardia inh	CHX counter
COc1cc(C(=O)N2CCCC(c3nc(-c4cccs4)no3)C2)cc(OC)c1OC (centres undefined)	-17%	4%	-1%	-6	6%	-1
O=C(CCSc1ccccc1)Nc1ncccn1	-2%	-4%	-1%	5	-1%	30*
CCOC(=S)SCC(=O)Nc1nccs1	3%	7%	1%	-9	2%	4
CCc1cc2c(nc1CC)CCN(CC/C(C)=N/OC[C@@H](O)COCc1ccco1)C2	·	·	·	·	1%[12.9 µM]	·
O=C(N/N=C/c1ccco1)c1cccc(NC(=O)c2cccc(Cl)c2)c1	-1%	-20%	1%	81*	1%	41*
COc1ccc(-c2noc(=O)n2Cc2ccccc2Cl)cc1	0%	0%	5%	1	7%	-4
CC1=NN(c2ccccc2)C(=O)/C1=C/c1c(O)n(-c2ccc(F)cc2)[nH]c1=O	-3%	-21%	-3%	-7	5%	24*
O=C(NCc1cccnc1)Nc1ccc(Cl)cc1	-2%	-6%	-3%	22	·	18*
Cc1ccc(CN(C)C(=O)c2ccc(S(=O)(=O)N3CCCCCC3)cc2)o1	-28%	50µM*	·	·	·	·
Nc1nc(N2CCN(c3ccccn3)CC2)nc2ccccc12	2%	1%	-7%	89*	-7%	43*
C=CCc1cccc(C2C(C)CCC3C(=O)N4C(Cc5c([nH]c6ccccc56)C4c4cc(OC)c(OC)c(OC)c4)C(=O)N32)c1 (centres undefined)	·	·	·	·	-9%[12.9 µM]	·
COc1ccc(NC(=O)c2sc3nc4c(cc3c2N)CCCCCC4)cc1OC	-5%	-2%	·	·	·	·
O=C(O)c1ccc(-c2cccc(Cl)c2)o1	-7%	·	·	·	·	·
Cc1cc(=O)oc2cc(NC(=O)c3cccc(S(C)(=O)=O)c3)ccc12	-6%	-1%	-2%	33	-4%	10
Cc1nn(CC(=O)NCc2ccccc2)c(=O)c2cccn12	3%	-1%	1%	20	3%	13
COc1ccc(NC(=O)/C(=C/c2ccc3c(c2)OCO3)NC(C)=O)cc1	1%	23%	1%	+	2%	72*
OCCn1c(-c2ccc3c(c2)OCO3)csc1=Nc1ccccc1	3%	-5%	5%	46*	0%	37*
CCN(CCCNC(=O)CSc1cc(=O)n(CC)c2ccccc12)c1cccc(C)c1	0%	-14%	·	·	·	·
CC(=O)c1ccc(NC(=O)c2cc(C)nc3c2c(C)nn3-c2ccc(C)cc2)cc1	-4%	8%	·	·	·	·
COc1ccccc1C(=O)Nc1ccc2c(C)cc(=O)oc2c1	1%	4%	-3%	107*	5%	35*
CC(C)(C)OC(=O)N1CCC(C(=O)Nc2cccc(C(=O)NCCCc3ccccc3)c2)CC1	3%	·	·	·	·	·
O=C(N/N=C/c1cc([N+](=O)[O-])ccc1O)NC12CC3CC(CC(C3)C1)C2	-4%	-13%	4%	96*	20%	73*
NCC(O)C1CCCCCCC1 (centres undefined)	·	·	·	·	-1%	·
Cc1ccc(-c2csc(NC(=S)NC(=O)c3ccco3)n2)cc1	12%	-28%	0%	-3	-21%	-3
CCCCn1c(-c2csc3c2CCC(C)C3)n[nH]c1=S (centres undefined)	?	1%	18µM*	-11	17%	-3
CCOc1ccc(NC(=O)Cc2ccccc2)c([N+](=O)[O-])c1	0%	0%	0%	4	6%	10
CCCc1nn(C)c(C(=O)Nc2ccc(C)c(C)c2)c1Cl	-7%	-18%	1%	92*	0%	32*
Brc1ccc(-c2nc(-c3ccncc3)no2)o1	-8%	5%	-2%	64*	7%	24*

High-throughput results: PubChem, National Center for Advancing Translational Sciences (NCATS)
